This is an account of results in PubChem BioAssay.

Calls of active or inactive are those of the source.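 Rule for the calls: active = inhibition at or above 50% relative to wild type and mutant plate controls; inactive = inhibition below 50%.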

A short description of the assay: inhibitors of Chlamydomonas gravitaxis, primary screen, whole organism, Chlamydomonas reinhardtii, WT vs cilia-less mutant, absorbance, 96-well (AID 463189).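 Note: 0% = wild type cc124 cells in DMSO and 100% = ciliumless bld1 mutant cells.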 The settings on record: OD600 absorbance, 2 days, at 10 µM, active compounds read high.
By inhibition is commonly meant the change of the read-out against control, counted positive when it falls. Turning to `O=c1[nH]ccc2c(O)cccc12`, the inhibition is 3.93% (inactive).
Consider `COc1cc(CC(=O)O)ccc1O`, for which the inhibition is -2.57% (inactive).
As for `Nc1ncnc2c1c(-c1ccc(Oc3ccccc3)cc1)cn2C1CCCC1`, the inhibition is 35.3% (inactive).
With `Cc1cn([C@H]2C[C@@H](N=[N+]=[N-])[C@@H](CO)O2)c(=O)[nH]c1=O`, the inhibition is -6.23% (inactive).
Under `CC(=O)c1ccc(S(=O)(=O)NC(=O)NC2CCCCC2)cc1` stands -5.49% (inactive).
Under `NCCCNCCSP(=O)(O)O` stands 1.58% (inactive); under `CC1=C(/C=C/C(C)=C/C=C/C(C)=C/C(=O)Nc2ccc(O)cc2)C(C)(C)CCC1`, 1.68% (inactive); under `Cc1cn[nH]c1`, 7.85% (inactive).
For `COc1c2c(nc3ccccc13)OC(C(C)(O)CO)C2` (stereo not drawn) the value was 6.88% (inactive); for `CC(C)CN(C)c1nc(N)c(C(=O)N=C(N)N)nc1Cl`, -3.31% (inactive); for `CCc1cccc(N(C)C(N)=Nc2cccc3ccccc23)c1`, -1.11% (inactive).
Turning to `Oc1cc2c(cc1O)C(c1ccccc1)CNCC2` (stereo not drawn), the inhibition is -4.78% (inactive).
Take `Cn1cc(C2=C(c3ccc(Cl)cc3Cl)C(=O)NC2=O)c2ccccc21`: the inhibition is -0.155% (inactive).
As to `C#CCN(C)CCCOc1ccc(Cl)cc1Cl`, the inhibition is 24.1% (inactive).
Under `Nc1nc2c(nc(Br)n2C2OC3COP(=O)(O)O[C@@H]3C2O)c(=O)[nH]1` (stereo partly drawn) stands 2.8% (inactive).
As to `NC(N)=N[C@@H](CCC(=O)O)C(=O)O`, the inhibition is 2.13% (inactive).
As for `CN=C(NC#N)NCCSCc1nc[nH]c1C`, the inhibition is 8.94% (inactive).
Consider `CCNC(=O)[C@H]1O[C@@H](n2cnc3c(N)nc(NCCc4ccc(CCC(=O)O)cc4)nc32)C(O)[C@H]1O` (stereo partly drawn), for which the inhibition is 3.28% (inactive).
